Data taken from the supplement of paper PMC4206467.

Each molecule was assayed on Perkinsus marinus PRA240 (assay: ATP content (proliferation) relative to DMSO control; higher = more parasite growth (less inhibition)). Settings: 20 µM; 4 days.
Protocol: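 Perkinsus marinus PRA240 trophozoites (2-5x10^6 cells/ml, 100 µl, 96-well) were exposed once to MMV Malaria Box compounds at 20 µM (0.1% DMSO) in triplicate. ATP content (ATPlite bioluminescence) was read at day 4 post-exposure and normalised to DMSO + cells control wells (100% activity). Compounds were identified by joining plate and well to the Malaria Box list.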
CCOc1c(Br)cc(C2C(C(=O)OC)=CN(C)C=C2C(=O)OC)cc1OC was tested, and the ATP content was 123%.
With C=C(C)CCC(C)N1CCC(N2CCC(C(=O)NCCc3ccccc3)CC2)CC1 (stereo not given) the ATP content was 90%.
For CCOc1ccc(Nc2ccnc3cc(Cl)ccc23)cc1, the ATP content was 55.2%.
Cc1cc(NC(=O)c2cccc(C(F)(F)F)c2)n(-c2nc(-c3ccc4c(c3)OCO4)cs2)n1 showed an ATP content of 144%.
COc1ccc(Nc2nc(NN=Cc3ccc(O)cc3)nc(Nc3ccc([N+](=O)[O-])cc3)n2)cc1 showed an ATP content of 39.1%.
In the case of Cc1c(C)n(CC(O)CNC2CCCCC2C)c2ccccc12 (stereo not given), the ATP content is reported as 106%.
Molecule Cc1cc(Nc2cccc(F)c2)nc(NCc2ccccc2)n1 has an ATP content of 94.7%.
With CC(C)(C)c1ccc(C2CC3=Nc4ccccc4N(C(=O)c4ccccc4Cl)C(c4ccc(F)cc4)C3=C(O)C2)cc1 (stereo not given) the ATP content was 129%.
CCc1ccc(Nc2cc(C)nc3nc(C)nn23)cc1 showed an ATP content of 139%.
Work on O=C(Nc1ccsc1C(=O)NC1CCCCC1)c1ccc(F)cc1 yielded an ATP content of 90%.
COc1cccc(O)c1CN1CCC2(CCCN(Cc3ccc(F)cc3)C2)C1 (stereo not given) showed an ATP content of 70.7%.
Oc1ccc(Cl)cc1CNc1nc2ccccc2[nH]1 showed an ATP content of 49.7%.
Oc1c2c(nc3cc(-c4ccccc4)nn13)CCCC2 showed an ATP content of 47.5%.
Work on CCOc1ccc(C2N(C)c3ccccc3N2C)cc1 yielded an ATP content of 131%.
For Oc1c(CN2CCN(c3ccccc3F)CC2)cc(Br)c2cccnc12, the ATP content was 105%.
For COc1ccc(-c2nonc2NC(=O)c2cccc(C)c2)cc1OC, the ATP content was 82.6%.
CCN1CCN(c2cc(C)c3cc(NC(=O)c4ccc(OC)c(OC)c4)ccc3n2)CC1 showed an ATP content of 91.6%.
c1ccc(-c2ccc(-c3nc4ccccc4[nH]3)cc2)cc1 showed an ATP content of 16.5%.
With COC(=O)c1ccc(C2C3=C(O)CC(c4ccc(F)cc4)CC3=Nc3ccccc3N2C(=O)c2ccccc2)cc1 (stereo not given) the ATP content was 105%.
Molecule CN1c2ccccc2N(C)C1c1ccc2c(c1)OCO2 has an ATP content of 87.3%.
CCCCNc1nc(NC(C)(C)C)nc(NC(C)(C)C)n1 gave an ATP content of 116%.
In the case of Cc1cc(=O)oc2c1ccc1oc(C(=O)c3ccccc3)c(C)c12, the ATP content is reported as 154%.
Molecule Cc1ccc(F)cc1NC(=O)c1cc(Cl)ccc1Nc1ccccc1 has an ATP content of 113%.
Molecule COc1cc(SC)ccc1C(=O)N1CCCC(C)C1 (stereo not given) has an ATP content of 134%.
Molecule FC(F)(F)c1cccc(Nc2nc3ccccc3nc2Nc2cccc(C(F)(F)F)c2)c1 has an ATP content of 155%.
Cc1ccc(C)c(Cn2c(N3CCC(C(=O)NCc4cccs4)CC3)nc3ccccc32)c1 gave an ATP content of 154%.
Molecule Cc1sc(NC(=O)c2ccccc2)c(C(c2cccs2)N2CCN(c3ccccc3)CC2)c1C (stereo not given) has an ATP content of 97.8%.
O=C1c2ccccc2-c2nnc(-c3ccc(Br)cc3)cc21 gave an ATP content of 67.7%.
CCN(CC)c1ccc(NC(=O)c2cccs2)cc1 was tested, and the ATP content was 64%.
In the case of CN(C)c1ccc(-c2nc3cc(N)ccc3[nH]2)cc1, the ATP content is reported as 0.856%.
CCOc1cccc2sc(N(Cc3cccnc3)C(=O)C3CCCCC3)nc12 was tested, and the ATP content was 79.5%.
Molecule CN1CCN(c2c3c(c(C#N)c4nc5ccccc5n24)CCC3)CC1 has an ATP content of 140%.
CCOC(=O)c1cnc2ccc(OC)cc2c1NCc1ccccc1 showed an ATP content of 69.3%.
Work on O=C(NC1CCN(Cc2ccccc2)CC1)c1cc(C(=O)NC2CCN(Cc3ccccc3)CC2)cc(C(=O)NC2CCN(Cc3ccccc3)CC2)c1 yielded an ATP content of 90.4%.
O=C(Nc1ccc(Br)cc1)Nc1cccc(Cl)c1 was tested, and the ATP content was 142%.
In the case of CC(=O)NCCc1nc2ccccc2n1Cc1ccc(C(C)C)cc1, the ATP content is reported as 120%.
CCCCCCc1cc2cc(-c3csc(C=Cc4ccccc4)n3)c(=O)oc2cc1O was tested, and the ATP content was 137%.
Cc1ccc(CSCc2ccc(C(=O)NC3CC3)o2)cc1 showed an ATP content of 54.8%.
Cn1c(=O)n(C)c2cc(CNCCNc3ccnc4cc(Cl)ccc34)ccc21 gave an ATP content of 132%.
Molecule CCCC(c1nnnn1C1CCCCC1)N1CCN(C(=O)c2ccco2)CC1 (stereo not given) has an ATP content of 115%.
